From PubChem
In the library only some 2.9% were active in any assay of this set; here they are far more common.
SNCA viab count – GF-AFC viability counterscreen for inhibitors of alpha-synuclein gene (SNCA) expression | HEK-293-SNCA-luc viability, GF-AFC fluorescence, 24 h | Potency, µM (series often up to 57.1 µM), hits mostly cytotoxic | actives 0.12% (n = 150,000); also: nearly all actives have a fitted effect of over 30% in size
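Cytotoxicity counterscreen: after 24 h compound treatment of genome-edited SNCA-luciferase HEK-293 cells, live-cell protease substrate GF-AFC read by fluorescence after 30 min; activity scaled between DMSO (0%) and medium-only (-100%), curves Hill-fitted.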
SNCA expr inh – Primary qHTS assay for inhibitors of alpha-synuclein gene (SNCA) expression | Potency, µM (top dose mostly 57.2 µM), most hits filed as inhibitors | actives 0.17% (n = 140,000) | AID 1671194, 2021 | HEK-293 SNCA-luciferase knock-in, luminescence, 24 h; also: nearly all actives have a fitted effect of over 45% in size
IP6K1 inh – Primary qHTS assay for small molecule inhibitors of Inositol hexaphosphate kinase 1 (IP6K1); Inositol hexakisphosphate kinase 1 (Homo sapiens), Q92551; IP6K1 kinase, ADP-Glo luminescence, 2 h; stronger effect = lower value; activity change, % (series mostly up to about 58 µM); actives 0.81% (n = 140,000); AID 1645851, 2021; in the data active = activity change below about -25%
Target sequence (Q92551 whole entry, looked up): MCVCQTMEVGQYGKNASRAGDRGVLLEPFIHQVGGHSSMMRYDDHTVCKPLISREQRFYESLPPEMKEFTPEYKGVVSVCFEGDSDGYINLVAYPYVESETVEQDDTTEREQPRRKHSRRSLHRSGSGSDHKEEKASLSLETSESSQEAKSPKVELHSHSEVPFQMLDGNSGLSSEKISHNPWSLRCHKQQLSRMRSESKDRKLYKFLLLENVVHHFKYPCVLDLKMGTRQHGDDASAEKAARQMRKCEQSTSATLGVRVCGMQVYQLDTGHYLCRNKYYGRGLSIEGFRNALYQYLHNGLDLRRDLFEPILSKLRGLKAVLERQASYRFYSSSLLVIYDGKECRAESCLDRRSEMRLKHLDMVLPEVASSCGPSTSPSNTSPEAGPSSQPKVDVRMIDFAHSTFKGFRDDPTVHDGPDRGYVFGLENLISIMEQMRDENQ
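ADP-Glo luminescence measures ADP made by human IP6K1 during a 2 h RT reaction with ATP/IP6 (mix at 1.3 mM/130 uM); top library doses 57.5 and 19.1 uM final.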
KDM5B inhibitor – Primary screen for KDM5B Histone Demethylases FDH-coupled qHTS; Lysine-specific demethylase 5B (Homo sapiens), Q9UGL1; KDM5B demethylase, FDH-coupled NADH fluorescence (FDH is formaldehyde dehydrogenase); Potency, µM (doses to about 57.7 µM), hits mostly inhibitors; actives 2.6% (n = 220,000); AID 1347165, 2019; also: nearly all actives have a fitted effect of over 70% in size
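Inhibition is measured as reduced NADH fluorescence generation from FDH coupling to formaldehyde release. Truncated KDM5BΔAP at 200 nM final acts on H3K4me3 peptide (12.5 µM in substrate mix) in pH 7.5 HEPES buffer with Tween-20, 30 min, room temperature.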
IP6K1 inh cnf – Confirmatory qHTS assay for small molecule inhibitors of Inositol hexaphosphate kinase 1 (IP6K1); Potency, µM (top dose mostly 49 µM), most hits filed as inhibitors; recombinant IP6K1 kinase, ADP-Glo luminescence, 2 h; actives 13% (n = 1,200); shares compounds with IP6K1 inh; also: nearly all actives have a fitted effect of over 65% in size
Numbers stand for hits; 0 = inactive; ? = inconclusive; - = not tested or not shown; ! = repeats disagree; [ ] = dose if it differs, or a comment. Unless noted, calls follow the shape of the dose curve; as a rule, active = well fitted curve in the direction sought with a large enough effect; inconclusive = small, poorly fitted or top-dose-only effect, or another doubt; inactive = no such curve, though single readings can be large; an effect the other way counts as inactive or inconclusive.

SMILES	SNCA viab count	SNCA expr inh	IP6K1 inh	KDM5B inhibitor	IP6K1 inh cnf
CNC(=O)c1ccc2c(c1)NC(C)(CNc1ccccc1)CO2 (centres undefined)	0	0	0	?	-
CCN(C(=O)Cn1cccc1-c1nc(-c2ccccc2)no1)c1cccc(C)c1	0	0	0	?	-
NCC(=O)N[C@H]1CN(c2nccc(C(F)(F)F)n2)C[C@@H]1C1CC1	0	0	0	0	-
O=C(O)CC1(O)C(=O)Nc2ccccc21 (centres undefined)	0	-	-31.1	-	?
Cc1cccc(-c2nnc(SCCC(=O)O)o2)c1	0	?	-37	?	?
Cc1ccc(-c2ccc3nnc(CNC(=O)Cc4ccc(Cl)cc4)n3n2)cc1	0	?	0	?	-
COc1ccc(CNC(=O)c2cc3c(N4CCCC4)nc(C)cn3n2)cc1	0	0	0	0	-
Cn1c(=O)c2[nH]c(-c3ccc(S(=O)(=O)O)cc3)nc2n(C)c1=O	0	0	-	-	0
COc1cccc(-c2noc(CC3CCN(C(=O)COc4cccc(C)c4)CC3)n2)c1	0	0	-25	?	0
O=C(c1cc(F)ccc1F)N1CCCC(c2nn[nH]n2)C1 (centres undefined)	0	0	0	0	-
CCN1CC(c2ccccc2)CC2(CCN(C(=O)c3cc[nH]c3C)CC2)C1 (centres undefined)	0	0	0	0	-
COc1ccc(-c2ccc(C(=O)N3CCN(C(=O)c4ccncc4)CC3)cc2)nn1	-	-	0	-	-
Cc1c(Cl)cccc1NC(=O)CSc1nc(=O)[nH]c2c1CCCC2	0	0	-26.9	0	0
COc1ccc(-n2cc(-c3ccccc3)c3c(NC4CCCCC4)ncnc32)cc1	0	0	-25.1	?	?
CCOc1cc(-c2ccc(OC(=O)c3ccc(C)cc3)c(OC)c2)cc(=O)c2c(C)oc(C)c12	0	0	-27	?	0
CC(=O)c1cn(CC(=O)NC2CCCCCCC2)c2ccccc12	-	-	-	0	-
O=C(c1ccccc1)N1Cc2[nH]cnc2C[C@H]1c1nc(-c2ccc(Cl)cc2)no1	0	?	-38.7	0	?
CN(C)C[C@@H]1CN(c2ncccn2)C[C@H]1NC(=O)COc1ccc(F)cc1	0	0	0	?	-
O=C(Nc1nnc(N2CCCCCC2)s1)Nc1cc(F)ccc1F	0	0	-29	0	0
Fc1ccc(-c2nc(-c3c(F)cccc3F)[nH]c2-c2ccncc2)cc1	0	-	0	-	-
COc1ccc(NC(=O)c2c(NCc3ccc(N(C)C)cc3)sc3c2CCC3)cc1	0	0	-27	?	0
COc1cccc(-c2cc(C(=O)N3CCOCC3)c3cnn(C)c3n2)c1	-	-	0	-	-
COc1ccc(Cl)cc1NC(=O)c1cc(=O)c2ccccc2o1	-	-	-	0	-
COCCCNc1ccc(C(=O)N2CCC(CN3CCCC3=O)CC2)cn1	0	0	-56.9	?	0
CC1=NN(c2ccccc2)C(=O)C1	0	0	-32.3	-	0
SMILES	SNCA viab count	SNCA expr inh	IP6K1 inh	KDM5B inhibitor	IP6K1 inh cnf
COC(=O)C1(C)c2[nH]c3ccccc3c2CCN1C(=O)CCl (centres undefined)	?	-	0	-	-
COc1ccc(-c2ccnc3nc(-c4ccccc4OC)nn23)c(F)c1	0	0	0	?	-
O=C(O)C1CCN(S(=O)(=O)c2cc(Cl)ccc2Cl)CC1	-	-	-	0	-
C[C@@H]1CN(C(=O)c2ccnc(-c3nnc4ccc(Nc5ccccc5)nn34)c2)C[C@H](C)O1	0	0	0	0	-
COc1ccc2nc(SCC(O)c3cccc(Br)c3)[nH]c2c1 (centres undefined)	0	0	-44	?	0
CN1Cc2ncnc(NCC3CC3)c2CN(c2ccc(Cl)cc2)C1=O	0	0	0	0	-
CCc1noc(-c2cn(C3CCN(C(=O)c4cccc(C(F)(F)F)c4)C3)nn2)n1 (centres undefined)	0	0	0	0	-
COc1ccc(NC(=O)c2nnn(Cc3ccccc3C)c2N)c(OC)c1	0	?	-27	?	0
CCc1cccc(N(CC)C(=O)Cn2nc(Cc3ccncc3)c3ccccc3c2=O)c1	-	-	-	0	-
CC(=O)Nc1cccc(-c2nnc(SCC(=O)c3cc([N+](=O)[O-])ccc3Cl)o2)c1	?	0	-31	?	?
O=C(Cc1c[nH]c2ccccc12)N[C@H](Cc1ccccn1)C1CC(O)C1 (some centres undefined)	0	0	0	0	-
COc1ccccc1-c1nc2c(c(SCc3cc(C)ccc3C)n1)Cc1c(CO)cnc(C)c1O2	0	0	-27.2	?	0
CCCn1nnc(NCc2cccc(Cl)c2)n1	-	-	-	0	-
Cc1cc(-c2cnc(N)c3c(-c4ccc5scnc5c4)csc23)n(C)n1	0	-	-30.9	-	?
CC(C)(C)c1ccc(CSC2=Nc3ccccc3C3=NC(CC(=O)NCc4cccs4)C(=O)N23)cc1 (centres undefined)	0	0	-26	?	0
COc1ccc(N2CCN(CC(O)COc3c(OC)cccc3OC)CC2)cc1 (centres undefined)	0	0	-46	?	0
CCC(CC)C(=O)N1CCC(N2C(=O)N(Cc3cccnc3)CC23CCOC3)CC1 (centres undefined)	0	0	0	-	-
COc1ccc(NC(=O)c2ccc3c(SCC(=O)O)c4c(nc3c2)CCCC4)c(OC)c1	0	0	-26	?	0
C=CC(=O)Nc1cc(Nc2ncc(Cl)c(-c3c[nH]c4ccccc34)n2)c(OC)cc1N(C)CCN(C)C	?	-	-26	-	?
Cn1ncc2c(C(=O)N3CCOCC3)cc(-c3ccc([S+](C)(=O)[O-])cc3)nc21	0	0	0	?	-
Nc1nc(N)c(S(=O)(=O)c2ccccc2)c(Nc2ccc(Br)cc2)n1	0	0	-35.9	0	?
O=C(NCc1cccnc1)c1cc(-c2ccccc2F)cc2c1OCCN2Cc1cccnc1	?	0	-28	28µM	?
CN1CCN(S(=O)(=O)c2cc(Br)cc(C(=O)O)c2)CC1	0	0	0	0	-
c1ccc(OCc2noc(-c3ccc(NCC4CCCCO4)nc3)n2)cc1 (centres undefined)	0	0	0	?	-
Cc1cccc(C(=O)NC(C(=O)N2CCCC2)C2CCN(C(=O)c3cccs3)CC2)c1 (centres undefined)	0	0	0	0	-
NC(=O)CSc1oc(-c2ccco2)nc1S(=O)(=O)c1ccc(Br)cc1	0	0	-33.0	?	?
CC(C)C(=O)N1CCC(N2C(=O)C3(CCCCC3)C2c2ccncc2)CC1 (centres undefined)	0[12.5 µM]	0	0	?	-
